In PubChem BioAssay (EPA / NIEHS):
Where “and” joins values, the source holds several entries; their conditions need not be identical. Equal values may be shown once. Results filed as inconclusive are left out. Some compounds were tested as several samples or in several runs, with calls that do not always agree. Calls of active or inactive are those of the source. How the source made its calls, unless noted: active means hit-call score of the fitted dose curve at least 0.9, where 1 is the maximum; inactive means score below 0.9.

Tests used:
[1] = target: Myc proto-oncogene protein (Homo sapiens) (UniProt P01106); assay: ATG_Myc_CIS: Attagene CIS-FACTORIAL HepG2 Assay for human Myelocytomatosis (Myc) Proto-Oncogene Transcription Factor (AID 2282990); conditions: HepG2, Attagene cis-reporter transcription factor activity; actives raise or lower the signal
How it was run: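 HepG2, transient MRTU transfection (cis promoters, endogenous TFs); 24 h dosing; TriZol RNA → oligo(dT) RT → PCR → 6-FAM primer extension → HpaI cut → CE. Bidirectional fit vs DMSO.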

[2] = ATG_NF_kB_CIS: Attagene CIS-FACTORIAL HepG2 Assay for human Nuclear Factor Kappa B (NF-kB) (AID 2282991); conditions: HepG2 Attagene cis-factorial NF-kB reporter mRNA; actives raise or lower the signal
How it was run: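 Fluorescence of labelled RT-PCR products separated by capillary electrophoresis gives reporter mRNA levels from transfected HepG2 cells exposed 24 h; values are fitted in both directions relative to DMSO.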

[3] = ATG_NRF2_ARE_CIS: Attagene CIS-FACTORIAL HepG2 Assay for human Nuclear Factor Erythroid 2 Related Factor 2 (NFR2) response to Antioxidant Response Elements (ARE) (AID 2282992); conditions: HepG2 Attagene ARE/NRF2 reporter, transcription factor activity; actives raise or lower the signal
How it was run: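 Endogenous transcription factor activity in human liver HepG2 cells is tracked via a cis-element-driven reporter within a multiplexed set. mRNA induction is read by RT-PCR and capillary electrophoresis after 24 h, with DMSO as baseline.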

[4] = target: Cellular tumor antigen p53 (Homo sapiens) (UniProt P04637); assay: ATG_p53_CIS: Attagene CIS-FACTORIAL HepG2 Assay for human p53 Transcription Factor (AID 2282994); conditions: HepG2 p53 cis-element reporter, Attagene mRNA; actives raise or lower the signal
How it was run: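 Steps: transfect HepG2 with multiplexed cis reporter constructs; dose chemicals 24 h; extract RNA, reverse-transcribe, PCR-amplify reporter sequences; FAM-label, HpaI-digest, resolve fragments by CE. Activity fitted both directions relative to DMSO.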

[5] = BSK_3C_TissueFactor: BioMAP Diversity Plus: 3C Assay for Tissue Factor Biomarker Activity (AID 2282997); conditions: BioMAP 3C HUVEC, tissue factor biomarker readout; actives raise or lower the signal
How it was run: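 HUVEC, 3C system, 24 h post-dose; Tissue Factor by ELISA; bidirectional fit vs DMSO baseline.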

[6] = BSK_3C_uPAR: BioMAP Diversity Plus: 3C Assay for Urokinase-type plasminogen activator receptor (uPAR) Biomarker Activity (AID 2282998); conditions: BioMAP 3C HUVEC, uPAR biomarker ELISA; actives raise or lower the signal
How it was run: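 HUVEC primary cells; 24 h post-dose; uPAR by ELISA; gain or loss of signal fitted bidirectionally vs DMSO baseline.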

[7] = BSK_3C_VCAM1: BioMAP Diversity Plus: 3C Assay for Vascular cell adhesion molecule 1 (VCAM1) Biomarker Activity (AID 2282999); conditions: BioMAP 3C HUVEC, VCAM1 ELISA, cytokine-stimulated; actives raise or lower the signal
How it was run: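 Activity fitted in both directions relative to DMSO, with ELISA measurement of the surface marker on primary HUVEC (3C) at 24 h post-treatment; parallel SRB staining (0.1% SRB, TCA-fixed, 560 nm) flagged overt cytotoxicity.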

[8] = BSK_4H_Eotaxin3: BioMAP Diversity Plus: 4H Assay for Eotaxin 3 Biomarker Activity (AID 2283000); conditions: primary human endothelial cells (HUVEC); actives raise or lower the signal
How it was run: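 Readout is Eotaxin-3 (CCL26) level by ELISA in primary human umbilical vein endothelial cells harvested 24 h after chemical exposure; activity fitted in both directions against DMSO control.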

[9] = target: human Peroxisome Proliferator-activated Receptor delta (PPARd), PPARD (gene 5467) (UniProt Q03181); assay: ATG_PPARd_TRANS: Attagene TRANS-FACTORIAL HepG2 Assay for human Peroxisome Proliferator-activated Receptor delta (PPARd) (AID 2283002; active means hit-call score of the fitted dose curve at least 0.9, where 1 is the maximum)
How it was run: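 Transient HepG2 transfection (multiple GAL4-UAS RTUs, chimeric receptor-Gal4); 24 h dosing; total RNA → oligo(dT) RT → PCR → 6-FAM primer extension → HpaI cut → CE. Positive direction vs DMSO.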

[10] = read-out: Intercellular Adhesion Molecule 1 (ICAM1), ICAM1 (gene 3383); assay: BSK_3C_ICAM1: BioMAP Diversity Plus: 3C Assay for Intercellular Adhesion Molecule 1 (ICAM1) Biomarker Activity (AID 2283003); conditions: primary human endothelial cells (HUVEC); actives raise or lower the signal
How it was run: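 ELISA read-out of ICAM-1; HUVEC (primary human), 3C system, 24 h post-dosing; bidirectional fit vs DMSO baseline.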

[11] = target: human Retinoic Acid Receptor beta (RARb), RARB (gene 5915) (UniProt P10826); assay: ATG_RARb_TRANS: Attagene TRANS-FACTORIAL HepG2 Assay for human Retinoic Acid Receptor beta (AID 2283004; active means hit-call score of the fitted dose curve at least 0.9, where 1 is the maximum)
How it was run: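 Readout is reporter mRNA induction: RNA reverse-transcribed, PCR-amplified, FAM-labelled, HpaI-cut and resolved by capillary electrophoresis. Transiently transfected HepG2 cells carrying exogenous NR–Gal4 chimeras were dosed for 24 h; activity fitted upward relative to DMSO.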

[12] = target: Retinoic acid receptor alpha (Homo sapiens) (UniProt P10276); assay: ATG_RARa_TRANS: Attagene TRANS-FACTORIAL HepG2 Assay for human Retinoic Acid Receptor alpha (RARa) (AID 2283005; active means hit-call score of the fitted dose curve at least 0.9, where 1 is the maximum)
How it was run: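 Reporter transcripts, measured by RT-PCR with fluorescent labeling and capillary electrophoresis after 24 h dosing, reflect activity of an exogenous human RARa–GAL4 fusion in transiently transfected HepG2. Fitted for increase relative to DMSO.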

[13] = BSK_3C_Proliferation: Cell Proliferation Assessment in the BioMAP Diversity Plus: 3C Assay (AID 2283006); conditions: primary human endothelial cells (HUVEC);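 on AC50: potency may reflect either rise or fall in cell number versus DMSO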
How it was run: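 HUVEC, sub-confluent; 48 h chemical exposure; 10% TCA fix, 0.1% SRB stain, A560 total protein. Gain or loss of signal fitted both directions vs DMSO control.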

[14] = target: Peroxisome proliferator-activated receptor gamma (Homo sapiens) (UniProt P37231); assay: ATG_PPARg_TRANS: Attagene TRANS-FACTORIAL HepG2 Assay for human Peroxisome Proliferator-activated Receptor-gamma (PPARg) (AID 2283007; active means hit-call score of the fitted dose curve at least 0.9, where 1 is the maximum)
How it was run: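 Twenty-four hours after chemical dosing of transiently transfected HepG2 cells, isolated RNA was converted to cDNA, reporter sequences amplified and 6-FAM-labelled, then HpaI-digested and analysed by capillary electrophoresis. Signal increase against DMSO was fitted.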

[15] = target: Nuclear receptor subfamily 1 group I member 2 (Homo sapiens) (UniProt O75469); assay: ATG_PXR_TRANS: Attagene TRANS-FACTORIAL HepG2 Assay for human Pregnane X Receptor (PXR) (AID 2283008; active means hit-call score of the fitted dose curve at least 0.9, where 1 is the maximum)
How it was run: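 HepG2 transfected (FuGene 6) with GAL4-UAS reporter units + PXR-Gal4 chimera; dosed 24 h. Total RNA → oligo(dT) RT → PCR → 6-FAM primer extension → HpaI cut → CE. Gain-of-signal vs DMSO.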

[16] = target: human Retinoic Acid Receptor gamma (RARg), RARG (gene 5916) (UniProt P13631); assay: ATG_RARg_TRANS: Attagene TRANS-FACTORIAL HepG2 Assay for human Retinoic Acid Receptor gamma (RARg) (AID 2283009; active means hit-call score of the fitted dose curve at least 0.9, where 1 is the maximum)
How it was run: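 Readout: reporter transcript levels via RT-PCR, 6-FAM primer-extension labelling, HpaI digestion and capillary electrophoresis. Cells: HepG2 carrying transfected RARg-GAL4 chimera plus UAS reporter set. Dosing 24 h; DMSO negative control.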

[17] = target: human RAR-related Orphan Receptor gamma (RORg), RORC (gene 6097) (UniProt P51449); assay: ATG_RORg_TRANS: Attagene TRANS-FACTORIAL HepG2 Assay for human RAR-related Orphan Receptor gamma (RORg) (AID 2283011; active means hit-call score of the fitted dose curve at least 0.9, where 1 is the maximum;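 on AC50: potency for induction of reporter transcripts above DMSO so activators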)
How it was run: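 Transient MRTU transfection of HepG2 (TRANS format, exogenous NR-Gal4 chimera). 24 h dosing. Total RNA → oligo(dT) RT → PCR → 6-FAM labelling → HpaI cut → CE. Gain vs DMSO.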

[18] = ATG_Oct_MLP_CIS: Attagene CIS-FACTORIAL HepG2 Assay for human Octamer-Binding Transcription Factor (Oct) (AID 2282993); conditions: HepG2 Attagene cis-factorial Oct reporter, mRNA; actives raise or lower the signal
How it was run: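 Read-out: reporter mRNA via RT-PCR plus capillary electrophoresis of 6-FAM-labelled fragments. Transiently transfected HepG2, 24 h exposure, endogenous TF activity on cis elements. Gain or loss of signal fitted relative to DMSO.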

[19] = target: human Peroxisome Proliferator-activated Receptor alpha (PPARa), PPARA (gene 5465) (UniProt Q07869); assay: ATG_PPARa_TRANS: Attagene TRANS-FACTORIAL HepG2 Assay for human Peroxisome Proliferator-activated Receptor alpha (PPARa) (AID 2283001; active means hit-call score of the fitted dose curve at least 0.9, where 1 is the maximum)
How it was run: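 Transfected HepG2 cells treated with test chemical for 24 h. RNA isolated, reverse-transcribed with oligo(dT), PCR-amplified, FAM-labelled and HpaI-digested. Fragments sized by capillary electrophoresis; gain-of-signal fit relative to DMSO.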

[20] = target: human RAR-related Orphan Receptor beta (RORb), RORB (gene 6096) (UniProt Q92753); assay: ATG_RORb_TRANS: Attagene TRANS-FACTORIAL HepG2 Assay for human RAR-related Orphan Receptor beta (RORb) (AID 2283010; active means hit-call score of the fitted dose curve at least 0.9, where 1 is the maximum;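 on AC50: potency for increased reporter mRNA meaning activation of RORb-Gal4 chimera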)
How it was run: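 HepG2, transient MRTU transfection (GAL4-UAS reporters, exogenous NR-Gal4 chimeras); 24 h compound exposure; total RNA → RT-PCR → 6-FAM primer extension → HpaI digest → CE fluorescence. Positive direction vs DMSO baseline.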

Measured: AC50

human RAR-related Orphan Receptor gamma (RORg), RORC (gene 6097), sequence (P51449 whole entry, looked up, the tested form may be a part): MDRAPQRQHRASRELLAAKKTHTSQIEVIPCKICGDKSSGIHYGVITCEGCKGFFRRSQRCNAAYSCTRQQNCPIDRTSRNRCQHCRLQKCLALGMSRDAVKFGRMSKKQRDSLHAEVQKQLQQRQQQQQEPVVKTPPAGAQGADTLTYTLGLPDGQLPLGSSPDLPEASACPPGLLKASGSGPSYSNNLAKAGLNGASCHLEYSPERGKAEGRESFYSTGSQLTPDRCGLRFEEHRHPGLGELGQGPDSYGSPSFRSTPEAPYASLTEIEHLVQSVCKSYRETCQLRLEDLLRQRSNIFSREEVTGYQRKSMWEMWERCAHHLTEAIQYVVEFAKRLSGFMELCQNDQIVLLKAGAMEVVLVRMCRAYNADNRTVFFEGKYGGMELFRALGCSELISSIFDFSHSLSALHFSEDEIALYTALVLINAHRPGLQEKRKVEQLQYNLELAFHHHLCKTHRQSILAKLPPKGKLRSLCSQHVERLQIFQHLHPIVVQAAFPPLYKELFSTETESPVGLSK
Myc proto-oncogene protein (Homo sapiens), sequence (P01106 whole entry, looked up): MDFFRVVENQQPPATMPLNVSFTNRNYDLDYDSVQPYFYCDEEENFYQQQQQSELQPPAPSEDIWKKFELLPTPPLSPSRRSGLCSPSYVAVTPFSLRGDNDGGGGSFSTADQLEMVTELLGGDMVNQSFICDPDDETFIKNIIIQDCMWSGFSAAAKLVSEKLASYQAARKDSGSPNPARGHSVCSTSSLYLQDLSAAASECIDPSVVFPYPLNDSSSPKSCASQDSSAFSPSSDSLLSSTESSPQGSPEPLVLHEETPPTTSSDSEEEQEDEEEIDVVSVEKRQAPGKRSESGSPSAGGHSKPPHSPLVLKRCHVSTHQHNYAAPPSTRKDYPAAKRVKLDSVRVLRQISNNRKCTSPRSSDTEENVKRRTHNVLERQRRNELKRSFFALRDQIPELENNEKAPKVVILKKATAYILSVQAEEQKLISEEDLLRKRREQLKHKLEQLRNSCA
human Peroxisome Proliferator-activated Receptor alpha (PPARa), PPARA (gene 5465), sequence (Q07869 whole entry, looked up, the tested form may be a part): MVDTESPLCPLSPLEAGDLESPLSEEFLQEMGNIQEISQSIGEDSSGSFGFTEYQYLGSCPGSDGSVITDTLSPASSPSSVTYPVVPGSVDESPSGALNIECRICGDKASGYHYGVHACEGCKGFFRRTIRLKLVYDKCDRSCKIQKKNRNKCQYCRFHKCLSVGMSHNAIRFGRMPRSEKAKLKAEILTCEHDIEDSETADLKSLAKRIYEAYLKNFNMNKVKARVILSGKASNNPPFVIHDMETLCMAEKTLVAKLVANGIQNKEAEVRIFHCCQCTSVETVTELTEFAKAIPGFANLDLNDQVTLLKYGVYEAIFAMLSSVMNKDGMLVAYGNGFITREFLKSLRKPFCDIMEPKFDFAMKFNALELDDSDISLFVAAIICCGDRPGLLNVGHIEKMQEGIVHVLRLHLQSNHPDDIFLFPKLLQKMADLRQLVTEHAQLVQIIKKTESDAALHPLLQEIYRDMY
Peroxisome proliferator-activated receptor gamma (Homo sapiens), sequence (P37231 whole entry, looked up): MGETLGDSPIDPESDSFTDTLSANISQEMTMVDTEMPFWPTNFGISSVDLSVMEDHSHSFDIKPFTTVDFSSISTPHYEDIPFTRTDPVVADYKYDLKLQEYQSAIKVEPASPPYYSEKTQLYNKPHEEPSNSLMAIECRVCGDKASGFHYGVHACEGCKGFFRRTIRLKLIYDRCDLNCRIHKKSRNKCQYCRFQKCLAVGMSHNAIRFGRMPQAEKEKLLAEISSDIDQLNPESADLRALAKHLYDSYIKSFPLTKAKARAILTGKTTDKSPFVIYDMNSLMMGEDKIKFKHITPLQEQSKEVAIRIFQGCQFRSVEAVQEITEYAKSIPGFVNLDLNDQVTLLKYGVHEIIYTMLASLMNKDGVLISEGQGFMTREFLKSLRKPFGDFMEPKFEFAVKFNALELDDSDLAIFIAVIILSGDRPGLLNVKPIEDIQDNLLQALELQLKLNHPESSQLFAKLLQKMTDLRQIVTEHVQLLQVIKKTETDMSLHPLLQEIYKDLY
human Retinoic Acid Receptor beta (RARb), RARB (gene 5915), sequence (P10826 whole entry, looked up, the tested form may be a part): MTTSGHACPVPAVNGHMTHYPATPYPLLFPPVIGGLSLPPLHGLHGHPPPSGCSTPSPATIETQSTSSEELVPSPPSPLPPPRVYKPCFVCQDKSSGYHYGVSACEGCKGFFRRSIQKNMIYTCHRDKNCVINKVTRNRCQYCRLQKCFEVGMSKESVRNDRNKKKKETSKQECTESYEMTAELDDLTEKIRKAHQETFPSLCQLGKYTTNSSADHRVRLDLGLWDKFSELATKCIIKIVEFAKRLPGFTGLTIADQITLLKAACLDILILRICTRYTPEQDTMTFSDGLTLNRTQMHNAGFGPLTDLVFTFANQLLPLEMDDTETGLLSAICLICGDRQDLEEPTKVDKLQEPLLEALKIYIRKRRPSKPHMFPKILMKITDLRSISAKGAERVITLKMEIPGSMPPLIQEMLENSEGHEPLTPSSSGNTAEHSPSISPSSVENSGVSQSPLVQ
Retinoic acid receptor alpha (Homo sapiens), sequence (P10276 whole entry, looked up, the tested form may be a part): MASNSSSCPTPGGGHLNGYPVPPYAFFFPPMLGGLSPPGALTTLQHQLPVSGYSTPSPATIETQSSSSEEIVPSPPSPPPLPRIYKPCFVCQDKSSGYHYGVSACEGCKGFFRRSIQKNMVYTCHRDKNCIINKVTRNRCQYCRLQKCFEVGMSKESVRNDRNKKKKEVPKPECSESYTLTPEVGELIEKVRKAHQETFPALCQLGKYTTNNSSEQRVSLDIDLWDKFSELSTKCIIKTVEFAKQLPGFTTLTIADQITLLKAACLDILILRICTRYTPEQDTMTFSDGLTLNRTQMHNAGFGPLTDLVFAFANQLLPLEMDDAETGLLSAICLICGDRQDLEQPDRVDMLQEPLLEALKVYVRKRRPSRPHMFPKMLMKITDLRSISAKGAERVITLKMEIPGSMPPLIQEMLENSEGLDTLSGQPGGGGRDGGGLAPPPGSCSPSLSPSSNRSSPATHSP
human Peroxisome Proliferator-activated Receptor delta (PPARd), PPARD (gene 5467), sequence (Q03181 whole entry, looked up, the tested form may be a part): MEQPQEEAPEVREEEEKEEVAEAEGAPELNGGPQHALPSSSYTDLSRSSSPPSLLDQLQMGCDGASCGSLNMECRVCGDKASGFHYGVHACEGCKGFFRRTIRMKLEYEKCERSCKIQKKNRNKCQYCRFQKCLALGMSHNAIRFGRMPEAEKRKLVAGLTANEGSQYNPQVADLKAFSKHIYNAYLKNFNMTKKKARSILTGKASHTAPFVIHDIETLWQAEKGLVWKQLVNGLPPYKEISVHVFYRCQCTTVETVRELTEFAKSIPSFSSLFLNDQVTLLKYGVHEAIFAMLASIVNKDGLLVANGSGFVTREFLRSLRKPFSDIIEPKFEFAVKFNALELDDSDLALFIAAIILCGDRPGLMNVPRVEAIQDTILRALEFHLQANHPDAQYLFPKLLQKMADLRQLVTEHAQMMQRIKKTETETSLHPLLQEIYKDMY
human RAR-related Orphan Receptor beta (RORb), RORB (gene 6096), sequence (Q92753 whole entry, looked up, the tested form may be a part): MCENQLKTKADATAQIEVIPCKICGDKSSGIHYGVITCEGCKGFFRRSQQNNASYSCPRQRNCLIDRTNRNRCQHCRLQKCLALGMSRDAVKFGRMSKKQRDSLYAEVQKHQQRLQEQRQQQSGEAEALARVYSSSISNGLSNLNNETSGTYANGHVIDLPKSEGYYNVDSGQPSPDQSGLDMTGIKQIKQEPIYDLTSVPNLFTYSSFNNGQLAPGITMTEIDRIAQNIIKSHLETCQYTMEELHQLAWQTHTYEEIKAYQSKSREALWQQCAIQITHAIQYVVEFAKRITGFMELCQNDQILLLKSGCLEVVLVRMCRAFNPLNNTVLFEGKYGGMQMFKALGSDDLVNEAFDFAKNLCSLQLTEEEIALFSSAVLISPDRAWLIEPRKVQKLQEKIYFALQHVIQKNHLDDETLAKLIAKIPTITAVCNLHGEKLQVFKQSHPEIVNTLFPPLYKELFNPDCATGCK
human Retinoic Acid Receptor gamma (RARg), RARG (gene 5916), sequence (P13631 whole entry, looked up, the tested form may be a part): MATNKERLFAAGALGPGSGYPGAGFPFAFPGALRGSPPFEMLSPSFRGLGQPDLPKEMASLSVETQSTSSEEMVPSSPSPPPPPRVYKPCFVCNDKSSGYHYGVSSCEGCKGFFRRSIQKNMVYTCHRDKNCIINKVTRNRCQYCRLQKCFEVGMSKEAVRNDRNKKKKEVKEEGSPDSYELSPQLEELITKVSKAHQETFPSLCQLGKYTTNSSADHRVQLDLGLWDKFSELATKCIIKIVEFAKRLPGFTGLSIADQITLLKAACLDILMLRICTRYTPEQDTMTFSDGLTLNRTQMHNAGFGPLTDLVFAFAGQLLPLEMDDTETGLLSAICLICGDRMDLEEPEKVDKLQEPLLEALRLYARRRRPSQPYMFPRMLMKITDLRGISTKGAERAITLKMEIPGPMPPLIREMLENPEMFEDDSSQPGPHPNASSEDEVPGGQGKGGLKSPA
Nuclear receptor subfamily 1 group I member 2 (Homo sapiens), sequence (O75469 whole entry, looked up, the tested form may be a part): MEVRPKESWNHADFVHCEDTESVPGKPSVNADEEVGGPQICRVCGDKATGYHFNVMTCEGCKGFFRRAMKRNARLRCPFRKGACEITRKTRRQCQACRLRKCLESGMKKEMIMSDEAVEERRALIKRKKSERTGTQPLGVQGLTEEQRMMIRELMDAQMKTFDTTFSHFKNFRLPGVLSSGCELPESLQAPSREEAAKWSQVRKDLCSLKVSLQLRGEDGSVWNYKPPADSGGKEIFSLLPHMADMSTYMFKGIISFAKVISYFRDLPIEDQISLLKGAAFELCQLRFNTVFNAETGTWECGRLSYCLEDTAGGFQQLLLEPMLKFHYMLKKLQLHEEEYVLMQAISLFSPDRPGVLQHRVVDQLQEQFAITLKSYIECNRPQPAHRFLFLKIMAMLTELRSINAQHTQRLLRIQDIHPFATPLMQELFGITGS

CCN(Cc1c(F)cccc1Cl)c1c([N+](=O)[O-])cc(C(F)(F)F)cc1[N+](=O)[O-]
active: [3] 4.28 µM | [6] 12 µM | [13] 12.9 µM | [15] 3.41 µM
not listed: [18] | [19] | [20]
inactive: all other assays above

CC(C)(C)[C@@H](O)[C@@H](Cc1ccc(Cl)cc1)n1cncn1
active: [3] 13.4 µM | [18] 7.98 µM
not listed: [20]
inactive: all other assays above

COC(=O)c1cccc(C)c1S(=O)(=O)NC(=O)Nc1nc(OCC(F)(F)F)nc(N(C)C)n1
active: [3] 30.9 µM
not listed: [17] | [19] | [20]
inactive: all other assays above

COC(=O)c1ccc(CNS(C)(=O)=O)cc1S(=O)(=O)NC(=O)Nc1nc(OC)cc(OC)n1
not listed: [9] | [12] | [16] | [18]
inactive: all other assays above

COC(=O)c1ccccc1C(=O)O
not listed: [9] | [11] | [12] | [17] | [19] | [20]
inactive: all other assays above

c1ccc(Nc2ccccc2)cc1
active: [3] 123 µM and 30.4 µM | [14] 50 µM
not listed: [16] | [17] | [18] | [20]
inactive: all other assays above

CCCCOC(=O)C(C)Oc1ccc(Oc2ccc(C(F)(F)F)cn2)cc1 (stereo not drawn)
not listed: [12] | [16]
inactive: all other assays above

C#C[C@]1(O)CC[C@H]2[C@@H]3CCC4=CC(=O)CC[C@@H]4[C@H]3CC[C@@]21CC
active: [3] 52.1 µM | [13] 16 µM | [15] 9.53 µM
inactive: [1] | [2] | [3] | [4] | [5] | [6] | [7] | [8] | [19] | [9] | [10] | [14] | [15]

N#CSCSc1nc2ccccc2s1
active: [2] 3.07 µM | [3] 2.89 µM | [5] 3.33 µM and 5.66 µM | [6] 2.04 µM and 6.26 µM | [7] 6.63 µM and 10.3 µM | [8] 2.64 µM and 9.47 µM | [10] 6.48 µM and 15.4 µM | [13] 824 nM and 2.52 µM | [14] 23.1 µM | [20] 12.3 µM | [17] 11.9 µM
inactive: [1] | [2] | [3] | [19] | [9] | [14] | [15] | [16] | [20] | [17]

CCCN(CCC)c1c([N+](=O)[O-])cc(C(F)(F)F)c(N)c1[N+](=O)[O-]
active: [2] 50 µM | [3] 5.51 µM | [5] 36.5 µM | [6] 31.8 µM | [7] 30.8 µM | [8] 30.3 µM | [10] 36.8 µM | [13] 13.2 µM | [15] 3.98 µM
inactive: [1] | [4] | [9] | [11] | [12] | [14] | [16] | [17]

CC(=O)S[C@@H]1CC2=CC(=O)CC[C@]2(C)[C@H]2CC[C@@]3(C)[C@@H](CC[C@@]34CCC(=O)O4)[C@H]12
inactive: [1] | [3] | [4] | [19] | [9] | [10] | [14] | [15] | [17]
active: [1] 7.76 µM | [3] 100 µM | [4] 27.6 µM [middle of 4 runs] | [5] 16.1 µM | [6] 27.8 µM | [7] 29.5 µM | [8] 36.5 µM | [13] 28 µM

CCCCOC(=O)[C@@H](C)Oc1ccc(Oc2ccc(C(F)(F)F)cn2)cc1
not listed: [9] | [17]
inactive: all other assays above

O=C(Nc1ccc([N+](=O)[O-])cc1Cl)c1cc(Cl)ccc1O
active: [2] 1.17 µM | [3] 0.544 µM | [4] 700 nM | [6] 0.145 µM | [7] 0.189 µM | [8] 0.148 µM | [10] 20 µM | [13] 0.313 µM
not listed: [17] | [18] | [19]
inactive: all other assays above
